Screening results deposited in PubChem BioAssay by several laboratories.
KCC2 mod = KCC2 cotransporter modulators, thallium flux, primary screen, cell-based, HEK293 KCC2, FluoZin-2 fluorescence, MLSMR; Solute carrier family 12 member 5 (Homo sapiens), Q9H2X9; AID 1456, 2008; B-score of Tl+ flux slope (higher = more flux/activation; lower = inhibition) at 10 µM; KCC2 cells, thallium flux FluoZin-2 fluorescence; hit rate 2.2% among 190,000;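 active means thallium flux slope and its plate-corrected score both differing from the plate sample mean at a set confidence after two filtering rounds, in either direction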;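 further: slope of fluorescence scaled to starting intensity during 10 to 20 s after thallium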
Target sequence (Q9H2X9 whole entry, looked up): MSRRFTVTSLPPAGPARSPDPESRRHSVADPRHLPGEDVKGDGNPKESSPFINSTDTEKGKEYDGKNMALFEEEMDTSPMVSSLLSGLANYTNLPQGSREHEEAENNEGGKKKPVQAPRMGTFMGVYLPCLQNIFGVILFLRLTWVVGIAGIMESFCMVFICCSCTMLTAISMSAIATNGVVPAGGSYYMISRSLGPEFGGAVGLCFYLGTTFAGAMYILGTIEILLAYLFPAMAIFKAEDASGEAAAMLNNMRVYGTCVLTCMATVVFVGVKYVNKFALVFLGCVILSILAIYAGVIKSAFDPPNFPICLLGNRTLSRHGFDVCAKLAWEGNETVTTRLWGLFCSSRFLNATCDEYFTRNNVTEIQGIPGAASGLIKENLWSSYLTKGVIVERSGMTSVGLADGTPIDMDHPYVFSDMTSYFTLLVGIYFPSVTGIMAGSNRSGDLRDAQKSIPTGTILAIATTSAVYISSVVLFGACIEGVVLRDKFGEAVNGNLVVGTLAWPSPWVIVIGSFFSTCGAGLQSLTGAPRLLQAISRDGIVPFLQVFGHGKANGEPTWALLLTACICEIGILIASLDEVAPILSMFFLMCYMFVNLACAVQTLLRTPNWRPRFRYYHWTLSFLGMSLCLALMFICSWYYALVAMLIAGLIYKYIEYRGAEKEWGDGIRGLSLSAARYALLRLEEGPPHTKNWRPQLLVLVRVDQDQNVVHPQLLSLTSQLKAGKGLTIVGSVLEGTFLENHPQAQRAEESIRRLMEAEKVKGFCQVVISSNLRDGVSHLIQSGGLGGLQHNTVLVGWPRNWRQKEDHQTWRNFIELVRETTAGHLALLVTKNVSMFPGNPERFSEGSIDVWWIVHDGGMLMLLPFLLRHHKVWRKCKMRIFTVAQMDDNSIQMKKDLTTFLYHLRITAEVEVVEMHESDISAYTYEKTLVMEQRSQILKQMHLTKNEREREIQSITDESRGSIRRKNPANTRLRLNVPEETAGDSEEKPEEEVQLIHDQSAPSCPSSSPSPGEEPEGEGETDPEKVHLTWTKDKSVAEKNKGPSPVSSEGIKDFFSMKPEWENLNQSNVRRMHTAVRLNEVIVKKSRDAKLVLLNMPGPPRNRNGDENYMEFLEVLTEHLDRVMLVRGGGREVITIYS
ROMK mod = ROMK potassium channel modulators, primary screen, cell-based, thallium flux, MLSMR library; B-score at 10 µM; hit rate 2% among 130,000; Tet-inducible ROMK, thallium flux fluorescence; actives lie on both sides; ATP-sensitive inward rectifier potassium channel 1 (Homo sapiens), P48048;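 active means signal ratio slope over the read window, or its plate-corrected B-score, at least 3 SD from the plate mean, either direction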;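 further: B-score of the F/F0 ratio slope over 7 to 12 s after thallium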
Ins promoter up = insulin promoter activators in MIN6 cells, imaging, high-content screening, mouse beta cells; hit rate 0.3% among 190,000; z-score at 5 µM; MIN6 insulin promoter-GFP reporter; stronger effect = higher value;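 active means z-score above 3 at 5 µM with at least 500 cells counted in the well; inconclusive means wells under 500 cells, flagged as cytotoxic or low count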
WT yeast gro inh = growth inhibition of WT strain, primary screen, mitochondrial fusion inhibitor project, WT and mutant strains, chemical genetic | mitochondrial fusion phenotypic screen | inhibition, % at 10 µM | hit rate 2.1% among 190,000 | AID 1362, 2008; in the data active means inhibition above about 58%; tested in S. cerevisiae
Insulin prom inh = inhibitors of insulin promoter-driven GFP, primary screen, imaging, TRM-6 cells (human fetal islet line), eGFP reporter, cell count. reporter expression induced with tamoxifen. inhibition, % at 2 µM. hit rate 0.9% among 130,000;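 active means inhibition above the mean plus 3 SD, with well images judged a real hit on visual review, cut at about 60% in these data, passing the limit was not always enough; inconclusive means inhibition over the cutoff but images rejected on review; inactive means inhibition not above the cutoff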
Lmaj promast = Leishmania major promastigote growth inhibition, primary screen; hit rate 9% among 200,000; inhibition, % at 10 µM; AID 1063, 2008; Leishmania major promastigotes, resazurin fluorescence viability; in the data active means inhibition above about 50%;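 further: promastigotes grown with compound for 44 hours at 28 °C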
KCC2 secondary = KCC2 modulators in sodium-free buffer, confirmation, cell-based, HEK293 KCC2, thallium flux, secondary assay; AID 1713, 2009; hit rate 15% among 3,700; FluoZin2 fluorescence; stronger effect = higher value; normalised thallium flux (F/F0 slope) at 10 µM; shares compounds with KCC2 mod;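 active means thallium flux slope above the same plate's solvent-only control mean plus 3 SD; inconclusive means the two replicate wells disagree; inactive means no significant difference from solvent-only control wells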
KCC2 bumet counter = thallium flux persisting under bumetanide in KCC2 cells, confirmation, counter-screen for KCC2 modulator project, cell-based, HEK293 KCC2, FluoZin2, secondary assay 3 | shares compounds with KCC2 mod | HEK293-KCC2 + bumetanide/ouabain; stronger effect = higher value | normalized thallium flux at 10 µM | hit rate 49% among 3,700;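 active means thallium entry rate above the same plate's blocked-transporter control wells by more than 3 SD; inconclusive means the two repeat wells disagree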;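 further: raw slope of fluorescence over initial fluorescence between 10 and 20 s after thallium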
KCC2 secondary2 = KCC2 modulators without ouabain present, confirmation, cell-based, HEK293 KCC2, thallium flux, FluoZin2, secondary assay 2; shares compounds with KCC2 mod; thallium flux FluoZin2 fluorescence; actives lie on both sides; F/F0 rise rate, 10–20 s post-thallium; normalized thallium flux at 10 µM; hit rate 23% among 3,700;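 active means thallium flux slope more than 3 SD above or below the plate's solvent-only control mean, mostly below; inconclusive means the two repeat wells disagreed; inactive means no significant shift from solvent-only controls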;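 further: raw slope with 0.1% DMSO as baseline and bumetanide as block control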
HEK counter1 = thallium flux modulation in parental HEK cells, confirmation, counter-screen for KCC2 modulator project, cell-based, counterscreen 1; shares compounds with KCC2 mod; HEK293 parental cells, thallium flux FluoZin2, ouabain; baseline-ratio fluorescence slope, 10–20 s after thallium; thallium flux rate (normalised fluorescence) at 10 µM; hit rate 46% among 3,700;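 active means thallium flux rate significantly above the same plate's solvent-only control wells, beyond their mean plus 3 SD; inconclusive means the two replicate wells gave conflicting results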
KCC2 retest ouab = KCC2 inhibitors and activators, ouabain retest, confirmation, HEK-KCC2 cells. shares compounds with KCC2 mod. HEK293-KCC2, thallium flux FluoZin2 fluorescence; bidirectional: low = inhibitor, high = activator. raw Tl+ flux slope (below DMSO = inhibition, above = activation) at 10 µM. hit rate 48% among 3,700;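 active means thallium flux slope beyond 3 SD from same-plate DMSO control mean in most replicates, usually higher, sometimes lower; inconclusive means repeat tests gave conflicting results; inactive means no significant difference from controls in most replicates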;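 further: slope of initial-normalized fluorescence between seconds 10 and 20 after thallium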
HEK counter2 = native HEK Tl+ uptake effects, second counter-screen – HEK cells, counterscreen 2, counter-screen for KCC2 modulator project, confirmation; shares compounds with KCC2 mod; HEK293 parental, thallium flux FluoZin-2 fluorescence slope; thallium flux slope at 10 µM; hit rate 33% among 3,700;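 active means thallium flux slope above the same plate's solvent-control mean plus 3 SD in both duplicate wells; inconclusive means duplicate wells that disagreed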;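 further: run without ouabain in cells lacking the KCC2 cotransporter; slope of fluorescence scaled to its starting value between 10 and 20 s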
ROMK hit retest = ROMK channel modulator hit retest, confirmation, cell-based, thallium flux, duplicate, resupplied hits. shares compounds with ROMK mod. fluorescence ratio; stronger effect = lower value. normalized thallium flux (F/F0 slope) at 10 µM. hit rate 54% among 3,000. AID 1917, 2009;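 active means Flux at 10 µM at least 3 SD below or above vehicle control mean in one or both replicates; inconclusive means no clear call, values can overlap the other calls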
* marks the source's active call; other numbers are inactive results; ? = inconclusive; / = not tested or not shown. Shown are actives, neighbours in structure and some others; about 12% of the full set was active somewhere.

SMILES	KCC2 mod	ROMK mod	Ins promoter up	WT yeast gro inh	Insulin prom inh	Lmaj promast	KCC2 secondary	KCC2 bumet counter	KCC2 secondary2	HEK counter1	KCC2 retest ouab	HEK counter2	others
O=C(NC(=S)NNC(=O)[C@H]1C[C@@H]1c1ccccc1)c1cccc(F)c1	67*	/	-0.08	/	/	/	0.0087	0.086*	0.06*	0.061*	0.067*	0.05*
Cc1cccc(-n2cc(-c3ccc([N+](=O)[O-])cc3)[nH]c2=S)c1	5.1*	/	-0.38	-14	/	-10	?	0.017*	0.033	0.019*	0.028*	0.015*
C/C(=N\NC(=O)c1c(Br)c(C)nn1C)c1cccc(NC(=O)C2CCC2)c1	-5.2*	/	/	-15	0	4	0.0055	0.0047	0.027	0.0071	0.017	0.0096
CN(NS(=O)(=O)c1ccc(Cl)cc1)c1nc(C(F)(F)F)nc2ccccc12	-2.9*	/	-0.71	54	38	3	0.0065	0.0055	0.029	?	0.018	0.01
COc1cc(C2CC(=O)c3cnc(N)nc3C2)cc(OC)c1OC (stereo not given)	0.15	3.9*	/	-8	42	4	/	/	/	/	/	/	ROMK hit retest=0.072
Cc1ccc(Nc2nnc(SCc3cc(=O)n4ccsc4n3)s2)c(C)c1	-7.6*	/	-0.06	28	-27	10	0.0087	0.0068	?	0.0038	0.016*	0.011
Cc1ccc(OCC(=O)NC(=S)Nc2ccc3c4c(cccc24)CC3)cc1	13*	1.5	0.18	6	11	-7	0.01	0.014*	0.035	0.012*	?	0.011
O=C(N/N=C/c1ccc(-c2ccccc2)o1)c1ccccc1O	80*	/	1.5	/	/	/	0.025*	0.092*	0.032	0.035*	0.052*	0.013*
NC1=NC(c2ccc(F)cc2)n2c(nc3ccccc32)N1 (stereo not given)	1	-2.5	0.21	2	/	-6	/	/	/	/	/	/
CN(C)c1cccc(NC(=O)Cc2ccc(F)cc2)c1	0.16	/	-0.14	4	/	7	/	/	/	/	/	/
CCC(=O)NC(=S)Nc1ccc(Cl)cn1	0.77	/	-0.46	13	-12	9	/	/	/	/	/	/
Oc1c(C=C2N=c3ccccc3=N2)sc(=S)n1C1CCCCC1	0.1	/	-0.12	7	-37	0	/	/	/	/	/	/	ROMK hit retest=?
O=C1/C(=C/C=C/c2ccco2)SC(=S)N1NS(=O)(=O)c1ccccc1	6.8*	1.1	/	/	/	/	0.0067	0.014*	0.032	0.017*	?	0.018*
C/C(=N\NC(=O)c1nc2ccccn2c1C)c1cc2ccccc2o1	16*	0.11	-0.36	-11	/	3	0.0064	0.065*	0.047*	0.036*	0.05*	0.039*
COc1ccc(C)cc1S(=O)(=O)Nc1cc(Cl)ccc1Cl	9*	-2.4	/	8	-32	3	0.017	0.013*	0.031	0.012*	0.02	0.013*
Cc1ccccc1CNC(=O)CN(c1cccc([N+](=O)[O-])c1)S(C)(=O)=O	0.0091	-0.29	-0.3	-2	/	-10	/	/	/	/	/	/
COc1ccc(OC)c(-n2nnnc2SCC(=O)NCCc2ccccc2)c1	/	0.015	0.21	/	-79	-5	0.0066	0.0051	?	0.0073	0.017	0.011
Cc1nccc(-c2cccc(N/N=C(\C#N)C(=O)c3ccccc3)c2)n1	-5.1*	/	0.49	/	/	/	?	0.036*	0.031	0.015*	0.025	0.011*
CCOc1cc(/C=C2\SC(=S)N(N3CCOCC3)C2=O)ccc1O	0.0025	/	-0.39	/	/	/	/	/	/	/	/	/
C(=N\Nc1nc2ccccc2[nH]1)/c1cccc2cccnc12	-0.43	/	-1.6	/	/	/	/	/	/	/	/	/
COC(=O)CN(n1cnnc1)S(=O)(=O)c1ccccc1Cl	/	0.4	-0.06	-7	-48	0	/	/	/	/	/	/
CCCc1nc2c(o1)CC(CC(C)SCC)CC2=O (stereo not given)	4.9*	0.66	-0.13	32	-274	-6	0.0062	0.0046	?	0.007	0.018	0.0092
O=C(COC(=O)CCc1nc2ccccc2s1)Nc1ccc(S(=O)(=O)N2CCOCC2)cc1	/	/	0.19	-5	/	/	/	/	/	/	/	/
COc1ccc(CN(C(=O)c2ccco2)C2CC(C)N(C)CC2C)cc1 (stereo not given)	/	-0.39	/	23	-44	3	/	/	/	/	/	/
CCOC(=O)c1c(-c2ccccc2)nc2ccccn12	-0.62	/	/	83	-32	8	/	/	/	/	/	/
CCOC(=O)C1=C(C(F)(F)F)Nc2ncnn2C1c1cc(OC)ccc1OC (stereo not given)	0.087	0.29	0.09	-12	-10	-6	/	/	/	/	/	/
O=C(Nc1nnc(-c2ccc(F)cc2)o1)c1cccc([N+](=O)[O-])c1	48*	-1.6	-1.8	76*	0	96*	0.033*	0.09*	0.044*	?	0.072*	0.023*
COc1ccc(CCN=C(N)NS(=O)(=O)c2ccc(C)cc2)cc1OC	-0.25	/	-0.92	1	13	12	/	/	/	/	/	/
COc1ccc(CONc2ncnc3nonc23)cc1[N+](=O)[O-]	0.004	-0.089	/	11	29	17	/	/	/	/	/	/
Cc1cccc(C(=O)C2CCOC(C)(C)C2)c1 (stereo not given)	-0.31	/	-0.18	/	/	/	/	/	/	/	/	/
